Source: PubChem (National Center for Advancing Translational Sciences (NCATS))
Most compounds without a hit are left out; they make up all but 1.2% or so of the library.
Six1-Eya2 inh – Six1/Eya2 interaction inhibition | Q15475+O00167 | AlphaScreen GST-Six1/His-Eya2 binding, biochemical; hits give low values | activity change, % (concentration not given with the values) | 360,000 compounds, 0.56% hits
Target sequence (O00167 whole entry, looked up): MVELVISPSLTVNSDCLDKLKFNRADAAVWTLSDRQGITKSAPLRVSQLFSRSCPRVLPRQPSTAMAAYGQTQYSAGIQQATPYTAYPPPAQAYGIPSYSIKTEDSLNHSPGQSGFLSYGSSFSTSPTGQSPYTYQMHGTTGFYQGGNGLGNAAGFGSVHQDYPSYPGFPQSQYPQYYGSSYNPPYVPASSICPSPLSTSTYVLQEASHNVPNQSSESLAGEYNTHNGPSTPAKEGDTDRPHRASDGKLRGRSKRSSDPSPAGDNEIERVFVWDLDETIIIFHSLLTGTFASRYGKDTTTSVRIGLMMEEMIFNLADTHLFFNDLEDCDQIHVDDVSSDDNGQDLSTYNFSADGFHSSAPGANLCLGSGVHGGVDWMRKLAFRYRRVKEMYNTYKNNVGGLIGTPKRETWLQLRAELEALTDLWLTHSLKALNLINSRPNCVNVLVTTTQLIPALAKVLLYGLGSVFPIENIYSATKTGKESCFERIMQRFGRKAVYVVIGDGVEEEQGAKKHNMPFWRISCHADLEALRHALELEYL
Target sequence (Q15475 whole entry, looked up): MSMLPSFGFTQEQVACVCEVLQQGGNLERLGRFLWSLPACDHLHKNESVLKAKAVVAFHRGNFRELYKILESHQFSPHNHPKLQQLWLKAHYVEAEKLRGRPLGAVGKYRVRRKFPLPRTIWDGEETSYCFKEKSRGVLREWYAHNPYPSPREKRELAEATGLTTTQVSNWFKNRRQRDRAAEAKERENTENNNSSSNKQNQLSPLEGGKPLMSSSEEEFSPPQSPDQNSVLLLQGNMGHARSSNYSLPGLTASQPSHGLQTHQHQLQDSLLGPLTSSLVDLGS
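AlphaScreen with GST-Six1 and His-Eya2 (5X mix: 250 nM and 500 nM), glutathione donor and nickel acceptor beads; buffer 50 mM Tris pH 8.0, 300 mM NaCl, 1 mM TCEP; 1 h at 37 C in the dark.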
CCT chaperon mod – changes cytosolic chaperonin activity. 360,000 compounds, 0.3% hits. purified chaperonin ATPase assay, HTRF ADP detection, 30 min. activity change, % (concentration not given with the values), hits read low; in the data active means activity change below about -30%
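Enzyme 40 or 20 nM (batch-dependent) in Tris pH 7.4/KCl/MgCl2/DTT; cpd 76 uM single point; ATP 10 uM; 30 min 37 °C; Transcreener ADP HTRF detection, 30 min RT; ratio 665/615.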
CtBP-E1A inh – CtBP/E1A binding inhibition. AlphaScreen GST-E1A/His-CtBP binding, 1536-well; hits give low values. activity change, % (no concentration beside the values). 340,000 compounds, 0.49% hits. AID 651724
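Homogeneous bead-based format: GST-tagged E1A captured on glutathione donor beads, His-tagged CtBP on nickel acceptor beads; compounds precede bead addition by 2 h at 37 °C.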
pAkt inh – Akt phosphorylation inhibition | AID 651550 | 360,000 compounds, 0.32% hits | activity change, % for hits at 50 µM | Neuro2A IGF-stimulated pAkt S473 HTRF, 20 min; hits give low values; in the data active means activity change below about -80%; inconclusive means mostly about -51% to -80%
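Neuro2A cells (4,500/well, DMEM with 0.5% FBS) were treated with compound at a single 50 µM final concentration, stimulated with 6 nM IGF for 20 min at 37 °C, and lysed. Phospho-Akt Ser473 was read by HTRF as 665/615 ratio ×10^4.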
* marks the source's active call; other numbers are inactive results; i = inactive; ? = inconclusive; / = no result shown. Unless noted, no stated cut-off is given here; in the data, active means activity change below about -65%; inconclusive means mostly about -30% to -63%; inactive means weaker than that. On the % scale 0 is the no-effect control and ±100 the full control effect.

SMILES	Six1-Eya2 inh	CCT chaperon mod	CtBP-E1A inh	pAkt inh
CCOc1ccc(NC(=O)CCc2c(C)nn(-c3ccc(N4CCCCC4)nn3)c2C)cc1	0	-2	2	i
COc1cc(S(=O)(=O)n2ccc(C)n2)ccc1Cl	9	-48*	0	i
Cc1ccc(S(=O)(=O)NCC(=O)NCc2cc(=O)n(C)c(=O)n2C)cc1C	13	-79*	/	/
Cc1ccc(OCCn2c(CCCO)nc3ccccc32)cc1	2	-2	1	-106%*
CC(O)(Cc1cccnc1)c1cccs1 (stereo not given)	13	0	8	i
NC(CCc1ccccc1)c1csc(Nc2ccc(C(F)(F)F)cn2)n1 (stereo not given)	-9	-3	-13	i
COc1ccc(CCNCCC(=O)Nc2c(C)cc(C)cc2C)cc1OC	5	-1	6	i
CS(=O)(=O)N1N=C(c2ccc3nccnc3c2)CC1c1ccccc1 (stereo not given)	3	-88*	-9	i
Cc1ccc(C)c(NC(=S)c2ccccn2)c1	?	2	-67*	i
O=C(N/N=C/c1cc([N+](=O)[O-])ccc1O)Nc1ccccc1	-6	-3	-3	i
OCCN1CCN(Cc2cc(Cl)c3cccnc3c2O)CC1	-90*	-2	-95*	i
Cc1noc2ncnc(Sc3ccc(Br)cc3)c12	0	-1	1	i
COc1ccc(OC)c(Nc2nc(-c3sc(N)nc3C)cs2)c1	?	-3	-68*	/
Cc1ccccc1CSc1nn2c(=O)c(C)nnc2s1	10	-2	-2	i
O=C(CSc1n[nH]c(-c2ccncc2)n1)Nc1ccccc1	-11	-5	0	i
CC(C)(C)NC(=O)c1cccc(NC(=O)c2ccc(NC(=O)c3ccco3)cc2)c1	-79*	-5	-16	i
COc1ccc(-c2nc(C)ncc2N=Nc2ccccc2)cc1	?	-2	?	-114%*
O=C(NNC(=O)C1CC1)c1ccccc1[N+](=O)[O-]	3	-2	9	i
COc1ccc(NS(=O)(=O)c2ccc(N)c(C(=O)O)c2)cc1	-1	-1	3	-115%*
COc1cc(NC(=O)CN2CCN(c3ccccc3F)CC2)cc(OC)c1	-1	-2	13	i
CCc1c(C)sc(NC(=O)CC#N)c1C#N	?	-24	-67*	/
COc1ccc(-c2nc(NC(=O)CSCCO)sc2C)cc1	-1	-56*	5	i
O=C(O)c1ccccc1-c1ccccc1C(=O)Nc1ccc2oc(=O)c3ccccc3c2c1	?	1	-6	i
Cc1cccc(C(O)C(O)c2cccc(C)n2)n1 (stereo not given)	0	-85*	7	i
CCCCC(=O)Nc1ccc(NC(=O)c2ccccc2OC)cn1	-1	-3	4	-108%*
SMILES	Six1-Eya2 inh	CCT chaperon mod	CtBP-E1A inh	pAkt inh
CCN(CC)CCCN(C(=O)Cn1nnc(-c2ccc(OC)c(OC)c2)n1)C(C(=O)NC(C)(C)C)c1ccc(F)cc1 (stereo not given)	2	-1	/	i
CN(C)c1ccc(N/C=C/C(=O)c2ccccc2)cc1	-30	0	?	i
CC(=O)c1ccc2c(c1)C1C=CCC1C(C(=O)O)N2 (stereo not given)	-68*	-2	?	i
O=C(CNc1cccc2ccccc12)N/N=C/c1ccc(OC(=O)/C=C/c2ccco2)cc1	?	1	-79*	i
O=C(Oc1ccc(Cl)c2cccnc12)N1CCCCC1	-1	0	2	i
Cc1ccccc1C(=O)N/N=C/c1ccc([N+](=O)[O-])s1	8	2	44	i
Cc1cc(NC(=O)CSc2ccc3nnc(-c4cccs4)n3n2)no1	?	0	-68*	i
Cc1cc(C)c(NC(=O)C2CCCN2CCO)c(C)c1 (stereo not given)	-2	0	7	/
COC(CNC(=O)C1CCN(S(=O)(=O)c2cccc3nsnc23)CC1)OC	26	-75*	/	/
Nc1ccc(C(=O)Nc2ccccc2C(=O)O)cc1	-26	-3	?	i
O=C(Nc1ncc2c(n1)-c1ccccc1CC2)c1ccc(F)cc1	-2	-2	-3	-120%*
COc1ccc(CCNc2nc(-c3ccccn3)cs2)cc1OC	-79*	-1	/	i
O=C(Nc1ccc2c(c1)nc1n2CCSC1)c1ccco1	-5	0	-1	i
CSCC[C@H](NC(=O)Cc1c(C)c2c(cc(C)c3c(C)coc32)oc1=O)C(=O)O	?	0	-27	i
COc1ccc(CCNCc2cc(C)n(-c3ccc(OC)cc3)c2C)cc1	-21	2	/	i
COc1ccc(-c2nn3c(-c4ccccn4)nnc3s2)cc1OC	-81*	-2	-89*	i
COc1cc(-c2noc(CCCC(=O)NC3CCCCC3)n2)cc(OC)c1OC	2	-1	3	i
COc1ccc(-c2cc(C(=O)NCc3cccc(C(F)(F)F)c3)[nH]n2)c(C)c1	-2	0	-4	i
O=C(CCN1C(=O)c2ccccc2C1=O)C1=NN[C@@H]2C(=O)N(c3ccc4c(c3)OCO4)C(=O)[C@H]12	2	-4	2	i
O=C(COc1ncnc2ccccc12)N1CCN(c2ccccc2)CC1	7	-1	10	i
Cc1csc(NC(=O)c2cncc(Br)c2)n1	-2	-1	/	i
CCOC(=O)Cc1c(C)nc2c(-c3ccccc3)c(C)[nH]n2c1=O	-8	0	-2	i
COc1cc(CN2CCCCCC2)cc([N+](=O)[O-])c1O	6	-1	/	i
O=C(CNS(=O)(=O)c1ccc([N+](=O)[O-])cc1)N/N=C/c1ccc(O)cc1O	-73*	0	?	i
CCOc1ccc(CCNC(=O)c2cccc(C#N)c2)cc1OCC	-13	-4	4	i
COc1ccc(N=Nc2nc(-c3ccccc3)c(-c3ccccc3)[nH]2)cc1	-70*	-1	2	i
O=C(CSc1nc2ccccc2s1)c1cc2ccccc2o1	11	-63*	15	/
COc1cc(NS(=O)(=O)c2ccc(NC(=O)COc3ccccc3Cl)cc2)nc(OC)n1	-2	3	9	-125%*
O=C(O)/C=C/C(=O)Nc1cccc2c1-c1ccccc1C2=O	-4	0	12	i
